High-throughput results (PubChem BioAssay)
An excerpt weighted towards active compounds, which were near 19% of everything screened.
HT1080 IDH1KD tx – qHTS for induction of synthetic lethality in tumor cells producing 2HG: qHTS for the HT-1080-IDH1KD cell line. HT-1080 IDH1 knockdown viability, ATP luminescence, 48 h. Potency, µM (doses to about 46.1 µM), inactives show at the highest dose activity, negative = toxicity, hits mostly cytotoxic. 360,000 compounds, 2% hits;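 further: 0% = DMSO wells and -100% = cell-free medium wells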
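CellTiter-Glo luminescence after 48 h compound exposure at 37 degrees C of IDH1-knockdown HT-1080 cells in 5% FBS RPMI. %Activity scaled between DMSO wells and cell-free media wells, with curves fitted and assigned curve classes.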
TDP1 cell CPT – qHTS for Inhibitors of human tyrosyl-DNA phosphodiesterase 1 (TDP1): qHTS in cells in presence of CPT; 420,000 compounds, 12% hits; AID 686979, 2013; Potency, µM (doses to about 46.2 µM), for inactives: at the top dose activity change, negative = growth inhibition, usual class: inhibitors; chicken DT40 Tdp1-/-;hTDP1 cells + 20 nM CPT, ATP luminescence, 48 h; further: nearly all actives have a fitted effect of over 55% in size
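Cell growth measured by CellTiter-Glo luminescence after a minimum 48 h, 37 C compound exposure with 20 nM CPT in Tdp1-knockout DT40 cells stably expressing hTDP1, seeded 400/well; qHTS titration format.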
KB-3-1 cytotox – qHTS assay for MDR1-selective chemotherapeutics: Primary screen using the parental adenocarcinoma cell KB-3-1. 400,000 compounds, 1.4% hits. Potency, µM (highest dose often 46.1 µM), most hits filed as cytotoxic. KB-3-1 viability, CellTiter-Glo ATP luminescence, 72 h; further: nearly all actives have a fitted effect of over 60% in size
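Cytotoxicity in the drug-sensitive parental line KB-3-1 was scored as loss of CellTiter-Glo luminescence following 72 h incubation with compound. Values come from curve fitting of normalized concentration-response data.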
KB-V1 cytotox – qHTS assay for MDR1-selective chemotherapeutics: Primary screen using the drug-selected MDR subline cells KB-V1; KB-V1 MDR cells viability, CellTiter-Glo, 72 h; 400,000 compounds, 3.4% hits; Potency, µM (doses to about 46.1 µM), hits mostly cytotoxic; further: nearly all actives have a fitted effect of over 60% in size
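Cytotoxicity via CellTiter-Glo luminescence after 72 h compound exposure at 37 degrees C. Cells: drug-selected KB-V1 line, DMEM phenol-red free plus 10% FBS. Compounds tested at multiple concentrations; normalized data fitted to concentration-effect curves.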
HT1080NT lethal – qHTS for induction of synthetic lethality in tumor cells producing 2HG: qHTS for the HT-1080-NT fibrosarcoma cell line | Potency, µM (series often up to 46.1 µM), for the others: at the top dose activity, negative = less viability, actives largely listed as cytotoxic | 360,000 compounds, 1.6% hits | HT-1080-NT fibrosarcoma viability, CellTiter-Glo ATP luminescence, 48 h;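 further: NT is the 2HG producing partner of a matched IDH1 knockdown line; 0% = DMSO-treated cells and -100% = media-only wells without cells; nearly all actives have a fitted effect of over 55% in size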
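Viability of the 2HG-overproducing fibrosarcoma line after 48 hours of compound exposure at 37 degrees C was determined by luminescence with CellTiter-Glo, and concentration-effect curves were then fitted and categorized.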
TDP1 cell noCPT – qHTS for Inhibitors of human tyrosyl-DNA phosphodiesterase 1 (TDP1): qHTS in cells in absence of CPT | Potency, µM (top dose mostly 46.2 µM), without a hit: top-dose activity change, negative = growth inhibition, actives largely listed as inhibitors | DT40 Tdp1-/- hTDP1 cells, no CPT, ATP luminescence, 48 h | 420,000 compounds, 15% hits; further: nearly all actives have a fitted effect of over 55% in size
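Chicken DT40 Tdp1-/- cells complemented with human TDP1, screened without camptothecin (DMSO vehicle only), 400 cells/well. Compounds pin-transferred, cells incubated at 37 °C for at least 48 hr. Growth read as ATP-dependent luminescence (CellTiter-Glo, 30 min at RT).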
Starred values were filed as active, the others as inactive; i = inactive; ? = inconclusive; nt = no result shown; ! = a repeat was not active; [ ] = dose if it differs, or a comment. The call rests on the fitted dose curve; in most records, active means well fitted curve in the direction sought with a large enough effect; inconclusive means small, poorly fitted or top-dose-only effect, or another doubt; inactive means no such curve, though single readings can be large; an effect the other way counts as inactive or inconclusive. Unless noted, on the % scale 0 is the no-effect control and ±100 the full control effect; potency means the concentration at half of the fitted maximal effect.

SMILES | HT1080 IDH1KD tx | TDP1 cell CPT | KB-3-1 cytotox | KB-V1 cytotox | HT1080NT lethal | TDP1 cell noCPT
CCCNS(=O)(=O)c1ccc(OCC(=O)N2CCN(Cc3ccc4c(c3)OCO4)CC2)cc1 | -2% | ? | i | ? | -11% | 12µM*
CC(C)N(C(=O)CSc1nnc(-c2cc3ccccc3cc2O)n1Cc1ccco1)C(C)C | ? | 13µM* | 15µM* | 3.3µM* | ? | 21µM*
COc1cccc(CNC(=O)c2cc3c(-c4ccccc4F)nn(C)c3s2)c1 | nt | ? | ? | ? | nt | 16µM*
O=C(CN1CCN(c2ccccc2)CC1)Nc1ccccc1C(=O)NCCc1ccccc1 | -13% | ? | i | i | -11% | ?
CC(C)[C@@]1(NC(=O)[C@@H]2C[C@@H]3c4cccc5[nH]cc(c45)C[C@H]3N(C)C2)O[C@@]2(O)[C@@H]3CCCN3C(=O)[C@H](Cc3ccccc3)N2C1=O | 13% | 27µM*! | i | i | 31% | 19µM*!
COC(=O)c1ccc(C(C(=O)NC2CCCCC2)N(CCN2CCOCC2)C(=O)Cc2cccs2)cc1 (stereo not given) | -1% | -12% | i | i | 1% | ?
C=C[C@H](Cc1ccccc1)N(Cc1ccccc1)S(=O)(=O)N(Cc1ccccc1)[C@H](C=C)Cc1ccccc1 | 17% | ? | i | i | 14% | 13µM*
Cc1ccc(/C=C2\C(=O)NC(=S)N(c3ccc(F)cc3)C2=O)s1 | ? | 2.9µM* | i | ? | ? | 5.8µM*
C[C@H]1CN([C@@H](C)CO)C(=O)CCCn2nncc2CO[C@@H]1CN(C)C(=O)Oc1ccccc1 | 24% | -13% | i | i | 13% | 2%
C[C@]12CCC3C(CC[C@]4(O)C[C@@H](O)CC[C@]34C=O)[C@@]1(O)CC[C@@H]2C1=CC(=O)OC1 (stereo not given in full) | nt | 9.4µM* | nt | nt | nt | 6µM*
O=C(CN1C(=O)CN=C(c2ccccc2)c2ccccc21)Nc1cccc(C(F)(F)F)c1 | nt | ? | i | i | nt | ?
CCCCn1c(/N=C/c2c[nH]c3ccccc23)nc2ccccc21 | ? | ? | i | i | ? | 21µM*
CCCCn1c(O)c(C(C)=NCc2ccco2)c(=O)[nH]c1=O | 5% | -9% | i | i | 3% | -16%
CC(C)(C)NC[C@H](O)COc1cccc2[nH]c(C#N)cc12 | nt | -7% | nt | nt | nt | -15%
COc1ccc(CN2CCNCC2)cc1 | -2% | -15% | i | i | -3% | ?
C[S+](CC[C@H](N)C(=O)O)C[C@H]1O[C@@H](n2cnc3c(N)ncnc32)[C@H](O)[C@@H]1O (stereo not given in full) | -1% | ? | i | i | -6% | ?
COc1ccc(C2C=C(c3ccccc3)Nc3nc(NC(=O)/C=C/c4ccccc4Cl)nn32)cc1 (stereo not given) | nt | 5.2µM* | ? | i | nt | 3.7µM*
COc1ccc(NC(=O)c2oc3ccc(S(=O)(=O)N(C)C4CCCCC4)cc3c2C)cc1 | nt | 10µM* | nt | nt | nt | 8.2µM*
NC(=O)CS(=O)C(c1ccccc1)c1ccccc1 (stereo not given) | nt | 6% | nt | nt | nt | -7%
CCCCn1c(O)c(/C=C2/C=CC=N2)c(=O)[nH]c1=O | ? | 18µM* | i | i | 15µM* | 4.1µM*
CCCOc1ccc(C(=O)NC(=S)N2C[C@H]3C[C@H](C2)c2cccc(=O)n2C3)cc1 | -1% | 1% | i | i | 2% | -7%
CC(C)[C@H]1C(=O)O[C@H](C(C)C)C(=O)N(C)[C@@H](C(C)C)C(=O)O[C@H](C(C)C)C(=O)N(C)[C@@H](C(C)C)C(=O)O[C@H](C(C)C)C(=O)N1C | 3.3µM* | 3.3µM* | 5.8µM* | ? | 4.1µM* | 4.1µM*
Cc1cccc(-n2c(-c3ccco3)nc3ccccc3c2=O)c1C | -20% | 8.2µM* | i | i | 0% | 16µM*
CCC(=NCCCN1CCOCC1)c1c(O)n(-c2ccccc2C)c(=O)[nH]c1=O | 4% | -10% | i | i | 1% | -4%
CC(=O)C1CCC2C3C(N4CC4)CC4=CC(=O)CCC4(C)C3CCC12C (stereo not given) | -2% | 3.7µM* | ? | ? | 5% | 4.6µM*
SMILES | HT1080 IDH1KD tx | TDP1 cell CPT | KB-3-1 cytotox | KB-V1 cytotox | HT1080NT lethal | TDP1 cell noCPT
CCCCCn1c(=O)c(C(=O)Nc2nc3ccccc3[nH]2)c(O)c2ccccc21 | -7% | 2.9µM* | ? | ? | -3% | 5.2µM*
COC1=CC=C2[C@H]3Cc4ccc(OC)c5c4[C@@]2(CCN3C)[C@H]1O5 | -5% | 3% | ? | i | -1% | -21%
O=C(NC1CCCCC1)Oc1cc2oc(=O)sc2cc1Cl | -10% | -17% | i | i | -6% | 15µM*
COc1ccc2c(c1)C1OCCNC1CC2 (stereo not given) | 4% | -8% | i | i | 11% | -9%
CC[C@@]1([C@@H]2O[C@@H]([C@H]3O[C@@](O)(CO)[C@H](C)C[C@@H]3C)C[C@@H]2C)CC[C@H]([C@]2(C)CC[C@]3(C[C@H](O)[C@@H](C)[C@@H]([C@@H](C)[C@@H](OC)[C@H](C)C(=O)O)O3)O2)O1 (stereo in doubt) | nt | 0.23µM* | nt | nt | nt | 0.21µM*
c1ccc(CCN2CCCCC2)cc1 | nt | 2% | i | i | nt | -2%
Cc1c(C(=O)N2CCC(Cc3ccccc3)CC2)sc2ncnc(N3CCC(C)CC3)c12 | 9% | 21µM* | i | i | 14% | ?
CC(C)COC(=O)n1c(=O)oc2cc(S(=O)(=O)N3CCCCC3)ccc21 | ? | ? | ? | i | ? | ?
OC(Cc1ccccc1)(c1ccccc1)C1CN2CCC1CC2 (stereo not given) | ? | 15µM* | i | i | ? | 16µM*
Cc1c(C)c2ccc(OCC(=O)N3C[C@H]4C[C@@H](C3)c3cccc(=O)n3C4)cc2oc1=O | -1% | 0% | i | i | -1% | 6%
C#C[C@]1(O)CCC2C3C(CC[C@@]21C)[C@@]1(C)CC[C@@H](O)CC1=C[C@H]3O (stereo not given in full) | 16% | ? | i | i | 2% | 23µM*
